USP10 block = inhibitors of human USP10 deubiquitinase; Ubiquitin carboxyl-terminal hydrolase 10 (Homo sapiens), Q14694; purified USP10, Ub-rhodamine fluorescence, 60 min; inhibition, % at 20 µM; hit rate 1.1% among 47,000
USP17 inh = inhibitors of human USP17 deubiquitinase. Ubiquitin carboxyl-terminal hydrolase 17-like protein 5 (Homo sapiens), A8MUK1. purified USP17, Ub-rhodamine cleavage fluorescence, 3 h. inhibition, % at 50 µM. hit rate 6.5% among 47,000
USP8 inh = inhibitors of human USP8 deubiquitinase; Ubiquitin carboxyl-terminal hydrolase 8 (Homo sapiens), P40818; purified USP8, Ub-rhodamine cleavage fluorescence, 30 min; inhibition, % at 20 µM; hit rate 4.2% among 47,000; AID 1645853, 2021
USP28 inh = inhibitors of human USP28 deubiquitinase | hit rate 3% among 47,000 | purified USP28, Ub-rhodamine cleavage fluorescence, 30 min | inhibition, % at 25 µM | Ubiquitin carboxyl-terminal hydrolase 28 (Homo sapiens), Q96RU2
USP30 block = inhibitors of human USP30 deubiquitinase; AID 1645860, 2021; purified USP30, Ub-rhodamine cleavage fluorescence; Ubiquitin carboxyl-terminal hydrolase 30 (Homo sapiens), Q70CQ3; inhibition, % at 25 µM; hit rate 5.3% among 47,000
* marks the source's active call; other numbers are inactive results; . = not tested or not shown. Rows were chosen to be rich in hits. Some 14% of all compounds tested hit in one or more screens of this group. Cut-off read from the data, not from the text of the source: active = inhibition above about 30%; inactive = the rest.

SMILES	USP10 block	USP17 inh	USP8 inh	USP28 inh	USP30 block
O=C(CSc1n[nH]c2nc3ccccc3n12)Nc1ccc2c(c1)OCCO2	2.1	27.0	-5.5	30.7*	9.8
CC(C)Nc1nc2c(cc1C(=O)N(C)C)CCN(Cc1cnn(C)c1)CC2	-1.1	-26.6	-19.1	-14.2	-26.0
Cc1ccccc1NC(=O)c1nc(-c2cn(Cc3ccc(F)cc3)nn2)no1	35.3*	78.5*	95.4*	12.0	9.1
COc1ccc(NC(=O)c2oc(=O)c3ccccc3c2-c2ccccc2)cc1Cl	7.5	6.1	18.2	0.9	0.3
COc1cccc(S(=O)(=O)N2CCC(c3ccn[nH]3)C2)c1 (configuration not stated)	2.4	2.4	-0.7	7.5	13.9
CC(C)(C)C(=O)C1C2C(=O)N(c3ccc4c(c3)OCO4)C(=O)C2C2c3ccccc3C=CN12 (configuration not stated)	20.8	69.0*	53.3*	64.2*	-17.5
N#Cc1cnn2ccc(-c3ccc4c(c3)CCC4)nc12	-1.5	33.7*	-14.1	.	.
Cc1ccc(C(C(=O)NC2CCCCC2)N(C(=O)CCCC(=O)Nc2ccccn2)c2ccc3c(c2)OCCO3)cc1 (configuration not stated)	20.4	47.8*	8.0	21.9	37.9*
CNC(=O)N1CCc2nc(C(=O)NCc3ccccc3)sc2CC1	1.7	3.3	-2.4	-0.6	-3.8
O=C(CSc1n[nH]c(-c2ccccc2Cl)n1)Nc1ccc2c(c1)OCCO2	4.1	-4.9	-39.1	38.1*	0.3
COC(=O)c1ccc(NC(=O)CN2CCC(C(N)=O)(N3CCCCC3)CC2)cc1	-8.0	-18.3	-0.5	-10.3	-38.7
O=C1C=C(O)c2c(O)cc(O)cc2C1=O	79.0*	99.4*	82.0*	98.9*	99.6*
Cc1nc(NC(=O)c2nnn(-c3ccc(F)cc3)n2)sc1C	2.8	39.5*	7.3	6.1	-2.1
CC(C)n1nccc1-c1cnc(CC2CCN(S(C)(=O)=O)CC2)cn1	0.9	12.9	14.0	9.9	31.2*
COc1ccc(NC(=O)CC(c2ccco2)n2cccc2)c(OC)c1 (configuration not stated)	-1.4	-27.7	-22.2	-40.8	-131.1
COc1ccc(CN[C@H]2[C@H](O)[C@H](O)C[C@@H]2c2cncnc2)cn1	-1.5	-6.2	34.9*	20.0	-18.6
Cn1nnc2ccc(-c3noc(Cc4cccc(F)c4)n3)cc21	-1.4	-3.7	-10.3	0.1	-10.7
CCC(=O)N1c2ccc(S(=O)(=O)CCC(=O)N3CCN(c4ccccn4)CC3)cc2CC1C (configuration not stated)	0.0	-8.2	-16.5	3.3	0.4
Cc1ccc(C)c(Cn2nnc3c(=O)[nH]c(C4CCN(S(=O)(=O)c5ccc(S(=O)(=O)N6CCOCC6)cc5)CC4)nc32)c1	15.3	40.4*	55.8*	15.5	33.2*
CSCCC(NC(=O)CCc1ccccc1)c1nnc2ccccn12 (configuration not stated)	6.7	5.1	0.0	4.7	25.4
COc1ccc(Cl)cc1NC(=O)c1nc(-c2cn(-c3ccccc3)nn2)no1	32.3*	16.1	98.7*	10.4	13.8
Cc1ccc(NC(=O)CSc2nc3ncc(Br)cc3[nH]2)cc1C	5.6	59.9*	5.9	.	.
Cc1c(C)n(-c2ccccc2)c2ncn(CC(=O)NCc3ccc(F)cc3)c(=O)c12	12.1	10.4	6.7	-2.6	40.5*
COc1ccc(CN2CCOCC3(CC(Cn4cnnc4)CO3)C2)cc1 (configuration not stated)	0.1	-4.8	-40.3	-8.4	-4.0
O=C(O)c1ccc(NC(=O)[C@H](Cc2ccc(O)cc2)NC(=O)c2ccccc2)cc1	-1.4	0.0	-2.0	.	.
SMILES	USP10 block	USP17 inh	USP8 inh	USP28 inh	USP30 block
CCC(=O)Nc1nc2ccc(NC(=O)C3CC3)cc2s1	0.1	-0.5	0.0	1.6	-5.5
CCc1nc(SCC(=O)Nc2ccccc2Cl)c2oc3ccccc3c2n1	16.4	58.0*	4.5	-5.6	-2.2
CCOC(=O)c1cnc2cc(-c3ccco3)[nH]n2c1=O	1.7	-28.7	1.7	-11.0	-63.6
Cc1nnc(-c2c(C)[nH]c(C)c2S(=O)(=O)N(C)Cc2ccccc2)o1	1.9	2.7	-62.9	6.9	8.8
COc1ccccc1CNC(=O)CCCCn1c(=O)c2ccccc2n(Cc2ccc(C)cc2)c1=O	35.3*	37.9*	28.9	19.4	27.7
COC(=O)c1ccc(C(=O)Nc2cc3ccccc3cc2NC(=O)c2ccc(C(=O)OC)cc2)cc1	12.6	68.2*	16.2	2.5	40.8*
COc1ccc(-c2cc3ncnc(NC(C)c4ccco4)c3s2)cc1 (configuration not stated)	-7.3	58.3*	15.1	21.1	-20.8
Cn1c(=O)c2cc(C(=O)Nc3ccc(Cl)c4cccnc34)cnc2n(C)c1=O	-2.7	-16.3	-41.0	-17.9	-58.1
O=C1CC(NS(=O)(=O)c2ccc3ccccc3c2)CN1c1cccc(F)c1 (configuration not stated)	9.4	54.5*	10.4	11.9	22.9
CC(Oc1ccccc1Cl)C(=O)Nc1nonc1-c1ccccc1 (configuration not stated)	15.3	16.4	33.0*	15.6	27.5
COC1C(C)OC(OC(C)C(O)/C=C/C=C/C=C/C(=O)C(C)C(O)C(C)C2C/C=C/C=C/C=C/C(O)C(=O)/C(C)=C/C=C/C(C)=CC(O)/C(C)=C/CC(=O)O2)C(OC)C1O (configuration not stated)	-8.5	-5.9	-26.5	7.3	-3.0
O=C(NC1CCCCC1)c1csc(C(=O)NC2CC2)n1	-2.4	-3.6	-4.5	-0.6	0.1
CC(Oc1ccc(C(C)C)cc1)C(=O)Nc1nonc1-c1ccccc1 (configuration not stated)	12.6	-2.4	8.7	0.9	-0.7
Cn1c(SCCOc2ccc(Cl)cc2)nnc1-c1ccc2c(c1)OCCO2	6.5	18.2	9.6	27.3	54.0*
CC1(C)c2[nH]c3ccccc3c2C[C@@H]2C(=O)N(C3CCCC3)CC(=O)N21	0.5	-0.7	1.7	-0.7	3.9
CCc1ccc(NC(=O)c2nnn(-c3cccc(C)c3)c2C)cc1	5.4	0.8	-1.6	40.6*	-14.8
COc1ccc([N+](=O)[O-])cc1NC(=O)C(C)OC(=O)CSc1ccc2ccccc2c1 (configuration not stated)	3.1	0.2	-84.5	13.3	14.4
COc1ccc(OC)c(NC(=O)C2Oc3ccccc3NC2=O)c1 (configuration not stated)	0.6	-11.4	-0.5	51.0*	-0.3

Screens deposited in PubChem BioAssay by Buhrlage Lab, Dana-Farber Cancer Institute and Novartis Institutes for BioMedical Research (Cambridge, Mass).
